Hits are enriched below; roughly 2.8% of the tested compounds scored in any of these assays.
PAX8 inh HTS: lowers PAX8-driven luciferase in RMG-I cells. RMG-I TPO-luciferase reporter, SteadyGlo, 24 h. inhibition, % at 12.6 µM. actives 1.2% (n = 360,000);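 active means mean replicate inhibition at least 60% with every replicate also reaching 60%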;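 further: luciferase light reporting Pax8 driven TPO promoter activity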
TROY NFkB inh: inhibitors of TROY-dependent NF-kB signaling; Q293 LMP1-TROYcd NF-kB luciferase reporter, 4 h; actives 0.98% (n = 360,000); AID 1347056; inhibition, % at 10 µM;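 active means compounds whose plate-normalised and pattern-corrected inhibition of the luciferase reporter signal at the single screening dose is 50% or more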
TWEAK Fn14 block: inhibitors of TWEAK-Fn14 interaction signaling | actives 2% (n = 360,000) | TWEAK-stimulated Fn14 reporter cells, luciferase luminescence, 8 h | inhibition, % at 10 µM; in the data active means inhibition above about 50%
LGR2 antag: Drosophila LGR2 receptor signaling inhibition. HEK293 LGR2, CRE-luciferase, bursicon-stimulated, 4 h. inhibition, % at 9.99 µM. actives 0.35% (n = 380,000). AID 720647;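 active means drop in luminescence signal, shown as inhibition above about 50% in the replicate tests, limit read from the data, passing the limit was not always enough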;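 further: agonist challenge used bursicon conditioned medium at about half maximal strength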
EWS-Fli block: blocks EWS/Fli oncoprotein-driven transcription; A673 NR0B1-luciferase reporter, viability-normalised; inhibition, % at 12.6 µM; actives 0.67% (n = 350,000); AID 651661;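 active means mean inhibition of at least 50% after viability correction, with every replicate also passing that limit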;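 further: firefly luciferase signal divided by Alamar Blue viability fluorescence both relative to DMSO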
A number is an active result.

How did CC1CCC(C(C)C)C(OC(=O)C[n+]2cc(-c3ccc(Cl)cc3)n3c2CCCCC3)C1 (stereo not given) do in these assays?
PAX8 inh HTS: 102.3; TROY NFkB inh: inactive; TWEAK Fn14 block: inactive; LGR2 antag: inactive; EWS-Fli block: inactive

Results for C[C@]12CCC3C(CC[C@H]4CC(O)CC[C@]34C)C1CC/C2=N/NC(=O)c1ccncc1 (stereo not given in full) ?
PAX8 inh HTS: inactive; TROY NFkB inh: inactive; TWEAK Fn14 block: inactive; LGR2 antag: inactive; EWS-Fli block: 53

What do the screens show for `C[C@@H]1CN([C@@H](C)CO)C(=O)c2cccc(NC(=O)C3CCOCC3)c2O[C@@H]1CN(C)S(=O)(=O)c1ccccc1`?
PAX8 inh HTS: inactive; LGR2 antag: inactive; EWS-Fli block: inactive

What do the screens show for `O=C(O)/C=C/c1ccc(S(=O)(=O)Nc2ccc(OCc3ccccc3)cc2)cc1`?
PAX8 inh HTS: inactive; TROY NFkB inh: inactive; TWEAK Fn14 block: inactive; LGR2 antag: inactive; EWS-Fli block: inactive

Results for O=C1CN(S(=O)(=O)c2cc(Br)ccc2Br)CCN1 ?
PAX8 inh HTS: inactive; TROY NFkB inh: inactive; TWEAK Fn14 block: inactive; LGR2 antag: inactive; EWS-Fli block: inactive

Results for Cc1cccc(-n2cc(-c3ccccc3)c3c(N4CCOCC4)ncnc32)c1 ?
PAX8 inh HTS: 67.6; TROY NFkB inh: inactive; TWEAK Fn14 block: inactive; LGR2 antag: inactive; EWS-Fli block: inactive

Results for Cc1c(-c2ccccc2)oc2c(C(=O)N3CCN(c4ccc([N+](=O)[O-])cc4)CC3)cccc2c1=O ?
PAX8 inh HTS: inactive; TROY NFkB inh: inactive; TWEAK Fn14 block: 75.4; LGR2 antag: inactive; EWS-Fli block: inactive

Results for CC(=O)c1ccc(NS(=O)(=O)Cc2ccccc2)cc1 ?
TROY NFkB inh: inactive; TWEAK Fn14 block: inactive; LGR2 antag: inactive

How did COCC(=O)N1[C@@H](C#N)[C@@H](c2ccc(-c3cccc(F)c3)cc2)[C@@H]1CO do in these assays?
PAX8 inh HTS: inactive; LGR2 antag: inactive; EWS-Fli block: inactive

Results for CCN(CC)c1ccc2c(cc1=O)[C@@H](NC)CCc1cc(OC)c(OC)c(OC)c1-2 ?
PAX8 inh HTS: 98.1; TROY NFkB inh: inactive; TWEAK Fn14 block: inactive; LGR2 antag: inactive; EWS-Fli block: 60.0

What do the screens show for `CCCC(=O)Nc1ccc2c(c1)C(=O)N(C)C[C@@H](OC)[C@@H](C)CN(Cc1nccs1)[C@@H](C)CO2`?
PAX8 inh HTS: inactive; LGR2 antag: inactive; EWS-Fli block: inactive

What do the screens show for `C[C@@H]1CCCCO[C@@H](CN(C)S(=O)(=O)c2cccs2)[C@H](C)CN([C@@H](C)CO)C(=O)c2cc(NS(=O)(=O)c3ccc(Cl)cc3)ccc2O1`?
PAX8 inh HTS: 70; LGR2 antag: inactive; EWS-Fli block: inactive

Results for COc1ccc(-c2nc(-c3cccnc3)no2)cc1OC ?
PAX8 inh HTS: inactive; TROY NFkB inh: inactive; TWEAK Fn14 block: 84.3; LGR2 antag: inactive; EWS-Fli block: inactive

Results for COc1cc(C=C2C(=O)C=CC2=O)ccc1O ?
PAX8 inh HTS: 106.0; TROY NFkB inh: inactive; TWEAK Fn14 block: inactive; LGR2 antag: inactive; EWS-Fli block: inactive

What do the screens show for `CC(C)NC(=O)Nc1ccc2c(c1)CC(=O)N([C@@H](C)CO)C[C@@H](C)[C@@H](CN(C)C(=O)Nc1cccc3ccccc13)O2`?
PAX8 inh HTS: inactive; LGR2 antag: inactive; EWS-Fli block: inactive

How did CCOc1cc2c(c3c1C(c1ccccc1)N(S(=O)(=O)c1ccc(C)cc1)C3)C(=O)C=CC2=O (stereo not given) do in these assays?
PAX8 inh HTS: inactive; TROY NFkB inh: inactive; TWEAK Fn14 block: inactive; EWS-Fli block: 62

What do the screens show for `C[C@@H]1CN([C@@H](C)CO)C(=O)c2cc(NS(=O)(=O)c3ccccc3)ccc2O[C@H]1CN(C)S(=O)(=O)c1cccs1`?
PAX8 inh HTS: inactive; LGR2 antag: inactive; EWS-Fli block: inactive

How did O=C(CC(Nc1ccccc1)C(=O)O)c1ccccc1 (stereo not given) do in these assays?
TROY NFkB inh: inactive; TWEAK Fn14 block: inactive

Results for C[C@H]1CN([C@@H](C)CO)C(=O)CCCn2nncc2CO[C@H]1CN(C)C(=O)Nc1ccc(C(C)(C)C)cc1 ?
PAX8 inh HTS: inactive; LGR2 antag: inactive; EWS-Fli block: inactive

What do the screens show for `Cc1cccc(OCC(=O)NCCNC(=O)c2ccco2)c1`?
PAX8 inh HTS: inactive; TROY NFkB inh: inactive; TWEAK Fn14 block: inactive; LGR2 antag: inactive; EWS-Fli block: inactive

Results for CCCCCOc1ccc(Br)cc1/C(C)=N/NC1=NCCN1 ?
PAX8 inh HTS: 81.2; TROY NFkB inh: inactive; TWEAK Fn14 block: inactive

What do the screens show for `COc1ccc2nc(NN=C(C)c3ccccn3)cc(C)c2c1`?
PAX8 inh HTS: inactive; TROY NFkB inh: inactive; TWEAK Fn14 block: inactive; EWS-Fli block: inactive

Assay outcomes from PubChem.
